# In PubChem BioAssay (NCI):
# The panel holds about 83,000 compounds, 20% with a hit somewhere; the sample as a whole holds those more often.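 The endpoint reported here, percent growth, reads 100 for growth as untreated, 0 for no net growth and -100 for all cells dead.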 The source made the active and inactive calls. The calls were made as follows: active = growth percent below 10; inactive = the rest.
# Tested on: HOP-62 NSCLC
# Assay: NCI-60 one-dose screen, 48 h (100 = growth as untreated, 0 = no growth, -100 = all killed)
# Details: 10 µM unless noted
row,SMILES,growth
1,Cc1ccc(C(=O)Nc2ccc(CN3CCN(C)CC3)c(C(F)(F)F)c2)cc1C#Cc1cnc(N)c2ccc(F)cc12,-68.8% (active)
2,CCOC(=O)CNS(=O)(=O)CC(=O)c1ccccc1,83.8% (inactive)
3,O=C(Nc1cccc(Cn2c(=O)[nH]c3ccc(Oc4ncccn4)cc3c2=O)c1)c1ccc(Cl)cc1,55.2% (inactive)
4,O=C(Nc1cccc(Cn2c(=O)[nH]c3ccc(Oc4ncccn4)cc3c2=O)c1)c1cc(Cl)cc(Cl)c1,71.6% (inactive)
5,C=C1CCC2C3(C)COC(c4ccccc4)OC3CCC2(C)C1C/C=C1/C(=O)OCC1O (stereo unspecified),117% (inactive)
6,CC(C)(C)OC(=O)N1C/C(=C\c2ccccc2)C(=O)/C(=C/c2ccccc2)C1,96.4% (inactive)
7,O=C(Nc1cccc(Cn2c(=O)[nH]c3ccc(Oc4ncccn4)cc3c2=O)c1)c1cccc(F)c1,79% (inactive)
8,Cc1c([C@H](C(Cl)Cl)[C@H](O)[C@H]2C[C@H](C)C(=O)O2)ccc2c1C(=O)[C@H]1[C@H]2C[C@@H](Br)[C@@]23O[C@@H](CO[C@H]2O)CC13C (stereo partly specified),49.8% (inactive)
9,CCCCCC(=C/c1ccccc1)/C=N/N=C(N)N,-4.74% (active)
10,COc1cc2oc(-c3ccc(NC(=O)c4ccccc4)cc3)cc(=O)c2c(OC)c1OC,90.3% (inactive)
11,N#Cc1c(N)nc(Nc2nc3ccccc3[nH]2)nc1-c1ccc(Cl)cc1,112% (inactive)
12,Cc1ccc(C(=O)NN)cc1,104% (inactive)
13,C/C=C(/C)C(=O)OC1C=C(CO)C(=O)C(OC(=O)/C(C)=C\C)C1C(C)C (stereo unspecified),-31.4% (active)
14,Cc1ncc(C(=O)Nc2ccc(CN3CCN(C)CC3)c(C(F)(F)F)c2)cc1C#Cc1cnc(NC2CC2)c2ncccc12,16.9% (inactive)
15,CC(=O)N(N=O)c1ccc([N+](=O)[O-])cc1Cl,97% (inactive)
16,O=C(NCCCl)Nc1nccnc1OCc1ccc(F)cc1,91.4% (inactive)
17,COc1cc2c(c(OC)c1OC)C(=O)CC(c1cccc(C(=O)Nc3cccc(Br)c3)c1)O2 (stereo unspecified),86% (inactive)

# Tested on: NCI-H460 lung
# Assay: as above
# Details: 10 µM unless noted
row,SMILES,growth
1,COc1cc(NC(=O)CSc2nc3ccc(Cl)cc3c(=O)n2-c2ccc(F)cc2)cc(OC)c1OC,91.3% (inactive)
2,FC(F)(F)c1cccc(-c2[nH]ncc2-c2nnnn2-c2ccccc2)c1,21.8% (inactive)
3,COc1cc(CCNc2cnc3cc(N)cc(N)c3n2)cc(OC)c1,120% (inactive)
4,O=C(Nc1ccc(Cl)cn1)C1(c2ccccc2)CCCCC1,102% (inactive)
5,Brc1c(-c2ccncc2)nc2n1CCS2,103% (inactive)
6,CC(=O)c1cc(Nc2cc(C)nc(N)n2)cc(C(C)=O)c1,104% (inactive)
7,Nc1cc(N)c2nc(-c3ccccc3)c(NCCc3ccc(Cl)c(Cl)c3)nc2c1,-10.9% (active)
8,O=C(Nn1cnc2ccccc21)N1CCCC1,117% (inactive)
9,O=C1NCCN1/N=C/c1c(Cl)nc2n1CCS2,111% (inactive)
10,CC(=O)N1N=C(c2ccc(Cl)cc2)CC1c1cn(-c2ccccc2)nc1-c1ccc([N+](=O)[O-])cc1 (stereo unspecified),101% (inactive)
11,COc1cc(N)c2nccc(C)c2c1OC,112% (inactive)
12,COc1cc(OC)c2c(=O)cc(-c3ccccc3)oc2c1,104% (inactive)
13,Cc1nn(-c2ccccc2)c(N)c1N=C1NC(=O)/C(=C/c2ccc(Cl)cc2)S1,92.6% (inactive)
14,COCC(=O)NNc1[nH]c(-c2ccc(OC)cc2)cc1C#N,117% (inactive)
15,CCCOC(=O)c1c(C)n(C)c2scc[n+]12,110% (inactive)
16,Cc1ccc2c(O)c(O)cc(NC(C)CCCN)c2n1 (stereo unspecified),107% (inactive)
17,Cc1ccc2c(c1)C(=O)CCS2,117% (inactive)
18,O=C(O)/C(Br)=C/c1c[nH]c2ccc(Br)cc12,122% (inactive)
19,COc1ccc(-n2nnnc2-c2cn[nH]c2C(F)(F)F)cc1,110% (inactive)
20,COc1ccc(C2C3(C#N)C(N)=NC(=C(C#N)C#N)C23C#N)cc1OC (stereo unspecified),119% (inactive)
21,CCOC(=O)c1cc(-c2ccc(OC)cc2)[nH]c1NNC(=O)CCOC,119% (inactive)
22,CC1=C(C)C(=O)C(C(C)C2=C(C)C(=O)C(C)=C(C)C2=O)=C(C)C1=O,95.9% (inactive)
23,COc1cc(NC(C)CCCN)c2nccc(C)c2c1OC (stereo unspecified),109% (inactive)

# Tested on: HOP-92 NSCLC
# Assay: as above
# Details: 10 µM
row,SMILES,growth
1,COc1cc(NC(=O)CSc2nc3ccc(Cl)cc3c(=O)n2-c2ccc(F)cc2)cc(OC)c1OC,36% (inactive)
2,Cc1ccc(C(=O)Nc2ccc(CN3CCN(C)CC3)c(C(F)(F)F)c2)cc1C#Cc1cnc(N)c2ccc(F)cc12,-90.3% (active)
3,FC(F)(F)c1cccc(-c2[nH]ncc2-c2nnnn2-c2ccccc2)c1,34.2% (inactive)
4,COc1cc(CCNc2cnc3cc(N)cc(N)c3n2)cc(OC)c1,154% (inactive)
5,O=C(Nc1ccc(Cl)cn1)C1(c2ccccc2)CCCCC1,60.7% (inactive)
6,Brc1c(-c2ccncc2)nc2n1CCS2,73.9% (inactive)
7,O=C(Nc1cccc(Cn2c(=O)[nH]c3ccc(Oc4ncccn4)cc3c2=O)c1)c1ccc(Cl)cc1,52.8% (inactive)
8,CC(=O)c1cc(Nc2cc(C)nc(N)n2)cc(C(C)=O)c1,71.9% (inactive)
9,O=C(Nc1cccc(Cn2c(=O)[nH]c3ccc(Oc4ncccn4)cc3c2=O)c1)c1cc(Cl)cc(Cl)c1,44.1% (inactive)
10,CC(C)(C)OC(=O)N1C/C(=C\c2ccccc2)C(=O)/C(=C/c2ccccc2)C1,69.4% (inactive)
11,Nc1cc(N)c2nc(-c3ccccc3)c(NCCc3ccc(Cl)c(Cl)c3)nc2c1,-78.5% (active)
12,O=C(Nn1cnc2ccccc21)N1CCCC1,74.1% (inactive)
13,O=C(Nc1cccc(Cn2c(=O)[nH]c3ccc(Oc4ncccn4)cc3c2=O)c1)c1cccc(F)c1,60.9% (inactive)
14,O=C1NCCN1/N=C/c1c(Cl)nc2n1CCS2,51.3% (inactive)
15,CC(=O)N1N=C(c2ccc(Cl)cc2)CC1c1cn(-c2ccccc2)nc1-c1ccc([N+](=O)[O-])cc1 (stereo unspecified),117% (inactive)
16,Cc1c([C@H](C(Cl)Cl)[C@H](O)[C@H]2C[C@H](C)C(=O)O2)ccc2c1C(=O)[C@H]1[C@H]2C[C@@H](Br)[C@@]23O[C@@H](CO[C@H]2O)CC13C (stereo partly specified),69.2% (inactive)
17,COc1cc2oc(-c3ccc(NC(=O)c4ccccc4)cc3)cc(=O)c2c(OC)c1OC,69.2% (inactive)
18,N#Cc1c(N)nc(Nc2nc3ccccc3[nH]2)nc1-c1ccc(Cl)cc1,78.4% (inactive)

row,SMILES,growth
1,COc1cc(N)c2nccc(C)c2c1OC,81.7% (inactive)
2,COc1cc(OC)c2c(=O)cc(-c3ccccc3)oc2c1,54.9% (inactive)
3,C/C=C(/C)C(=O)OC1C=C(CO)C(=O)C(OC(=O)/C(C)=C\C)C1C(C)C (stereo unspecified),-72.8% (active)
4,Cc1nn(-c2ccccc2)c(N)c1N=C1NC(=O)/C(=C/c2ccc(Cl)cc2)S1,79.9% (inactive)
5,COCC(=O)NNc1[nH]c(-c2ccc(OC)cc2)cc1C#N,95.4% (inactive)
6,Cc1ncc(C(=O)Nc2ccc(CN3CCN(C)CC3)c(C(F)(F)F)c2)cc1C#Cc1cnc(NC2CC2)c2ncccc12,33.4% (inactive)
7,CCCOC(=O)c1c(C)n(C)c2scc[n+]12,30.1% (inactive)
8,Cc1ccc2c(O)c(O)cc(NC(C)CCCN)c2n1 (stereo unspecified),84.4% (inactive)
9,CC(=O)N(N=O)c1ccc([N+](=O)[O-])cc1Cl,31.6% (inactive)
10,Cc1ccc2c(c1)C(=O)CCS2,89.1% (inactive)
11,O=C(O)/C(Br)=C/c1c[nH]c2ccc(Br)cc12,174% (inactive)
12,COc1ccc(-n2nnnc2-c2cn[nH]c2C(F)(F)F)cc1,91.8% (inactive)
13,COc1ccc(C2C3(C#N)C(N)=NC(=C(C#N)C#N)C23C#N)cc1OC (stereo unspecified),76.8% (inactive)
14,CCOC(=O)c1cc(-c2ccc(OC)cc2)[nH]c1NNC(=O)CCOC,73.1% (inactive)
15,O=C(NCCCl)Nc1nccnc1OCc1ccc(F)cc1,79.4% (inactive)
16,CC1=C(C)C(=O)C(C(C)C2=C(C)C(=O)C(C)=C(C)C2=O)=C(C)C1=O,114% (inactive)
17,COc1cc(NC(C)CCCN)c2nccc(C)c2c1OC (stereo unspecified),47.9% (inactive)
18,COc1cc2c(c(OC)c1OC)C(=O)CC(c1cccc(C(=O)Nc3cccc(Br)c3)c1)O2 (stereo unspecified),55.3% (inactive)
